# From PubChem BioAssay
# DT40 TDP1 no CPT = qHTS for Inhibitors of human tyrosyl-DNA phosphodiesterase 1 (TDP1): qHTS in cells in absence of CPT; hit rate 15% among 420,000; DT40 Tdp1-/- hTDP1 cells, no CPT, ATP luminescence, 48 h; Potency, µM (doses to about 46.2 µM), for the others: top-dose activity change, negative = growth inhibition, usual class: inhibitors; AID 686978, 2013; also: % is scaled to controls: 0 for no effect and ±100 for the full control effect; nearly all actives have a fitted effect of over 55% in size
#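 Luminescent ATP content (CellTiter-Glo) served as the growth readout. Knockout chicken DT40 cells expressing human TDP1 were exposed to compounds without camptothecin for a minimum 48 hr at 37 °C.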
# S2 tox = Viability Counterscreen for Primary qHTS for Inhibitors of ATXN expression | S2 cells (HEK-293 line with an ATXN2-luciferase reporter) viability, CellTiter-Fluor protease fluorescence, 24 h | Potency, µM (highest dose often 56.7 µM), hits mostly cytotoxic | hit rate 0.49% among 400,000; also: nearly all actives have a fitted effect of over 40% in size
# ATXN2 expr inh = Primary qHTS for Inhibitors of ATXN expression. HEK-293 ATXN2-luciferase reporter, luminescence, 24 h. Potency, µM (titrated, usually from 57 µM), inactives show at the highest dose activity change, negative = inhibition, usual class: inhibitors. hit rate 0.72% among 360,000; also: % is scaled to controls: 0 for no effect and ±100 for the full control effect; nearly all actives have a fitted effect of over 55% in size
#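 qHTS (up to 57 uM final) was run with 24 h compound exposure of reporter cells at 37 °C. Each well was multiplexed: SteadyGlo luminescence measured ATXN2-luciferase expression after a fluorogenic Gly-Phe-AFC viability readout (25 uM final).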
# TDP1 cell CPT = qHTS for Inhibitors of human tyrosyl-DNA phosphodiesterase 1 (TDP1): qHTS in cells in presence of CPT; chicken DT40 Tdp1-/-;hTDP1 cells + 20 nM CPT, ATP luminescence, 48 h; Potency, µM (series often up to 46.2 µM), for the others: at the top dose activity change, negative = growth inhibition, hits mostly inhibitors; hit rate 12% among 420,000; AID 686979, 2013; also: % is scaled to controls: 0 for no effect and ±100 for the full control effect; nearly all actives have a fitted effect of over 55% in size
#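 Cell growth measured by CellTiter-Glo luminescence after a minimum 48 h, 37 C compound exposure with 20 nM CPT in Tdp1-knockout DT40 cells stably expressing hTDP1, seeded 400/well; qHTS titration format.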
# HepG2 tox = qHTS for Inhibitors of TGF-b: Cytotox Counterscreen. HepG2 CAGA-GFP viability, ATP luminescence, 18 h. Potency, µM (doses to about 46.1 µM), without a hit: at the highest dose activity change, negative = cytotoxicity, usual class: cytotoxic. hit rate 0.76% among 410,000. AID 588856, 2011
#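 CellTiter-Glo luminescence gave cytotoxicity after 18 hours at 37 degrees C. The cells were HepG2 CAGA-GFP in 1% FBS DMEM, stimulated with 500 pg/mL TGF-beta after compound addition. %Activity was normalised to no-cell wells (complete cell-killing) and DMSO (no toxicity), and curves were fitted and classified.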
# TGFb inhibitor = qHTS for Inhibitors of TGF-b. HepG2 CAGA-GFP TGF-b/SMAD3 reporter, GFP fluorescence, 18 h; TGF-beta stimulated, 500 pg/mL final. Potency, µM (series often up to 46.1 µM), inactives show at the top dose activity, negative = inhibition, most hits filed as inhibitors. hit rate 1.2% among 410,000. AID 588855, 2011; also: % is scaled to controls: 0 for no effect and ±100 for the full control effect; nearly all actives have a fitted effect of over 65% in size
#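 TGF-beta reporter screen: HEPG2 CAGA-GFP, 1% FBS, 500 pg/mL TGF-beta final, 18 h; per-cell GFP summed per well; curves fitted and categorized by class.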
# Active calls of the source: *; i = inactive; ? = inconclusive; . = not tested or not shown; ! = not active in a repeat; [ ] = dose if it differs, or a comment. Sampled rows, rich in hits. Any-hit rate of the full collection: about 17%. Calls follow the shape of the dose curve; as a rule, active = well fitted curve in the direction sought with a large enough effect; inconclusive = small, poorly fitted or top-dose-only effect, or another doubt; inactive = no such curve, though single readings can be large; an effect the other way counts as inactive or inconclusive. Potency is read from the fitted curve at half-maximal effect.
SMILES,DT40 TDP1 no CPT,S2 tox,ATXN2 expr inh,TDP1 cell CPT,HepG2 tox,TGFb inhibitor
Cc1cccc(-c2noc(CN(C(=O)CCc3ccccc3)C(C)C)n2)c1,?,i,4.1%,29.1µM*,-13.5%,-22.6%
CN1C(=O)C(C)(C)c2cc(S(=O)(=O)N3CCN(c4ccccc4F)CC3)ccc21,23.1µM*,i,3.7%,?,-11.2%,7.5%
COc1ccc(S(=O)(=O)N2CCOCC2)cc1NC(=O)c1cc2c(s1)CCCC2,2.0%,i,13.7%,6.4%,3.5%,-2.9%
O=C(CC1(O)C(=O)Nc2ccc(Br)cc21)c1ccccc1 (stereo not given),25.9µM*,i,-19.9%,?,-10.4%,-8.2%
COc1ccc(NS(=O)(=O)c2ccc3[nH]c4c(c3c2)CCCC4)cc1Cl,?,?,?,?,-109.2%,?
CCOC(=O)c1cnc2ccc(C(=O)OC)cc2c1Nc1ccc(OCc2ccccc2Cl)cc1,?,i,3.4%,-11.6%,-11.9%,-17.0%
Nc1ccc(S(=O)(=O)c2ccc(N3CCOCC3)c(N)c2)cc1,20.6µM*,i,.,-22.6%,-19.9%,-3.5%
CCOc1ccc(CCNC(=O)c2ccc3c(Cl)c4c(nc3c2)CCCC4)cc1,23.1µM*,i,9.8%,?,-2.3%,?
COc1ccc(NC(=O)c2c(C)oc3ccc(O)c(CN4CCOCC4)c23)cc1,3.2%,i,2.1%,-20.5%,-9.6%,-7.7%
CCOC(=O)c1ccc(N2CCN(c3cc(C)ccc3C)CC2)c(N)c1,16.4µM*,?,-12.0%,14.6µM*,-15.0%,1.4%
C=CCCC(=O)N1C[C@H]2CON(C)[C@H]2C[C@H]1c1cccc(N2CCOCC2)c1,-3.4%,i,6.8%,0.4%,-14.0%,-0.7%
COc1ccc(-c2nc(CCNS(=O)(=O)c3ccc4c(c3)OCCO4)cs2)cc1,16.4µM*,?,-22.5%,18.4µM*,-31.8%,?
CCCCC[C@@H](C)N1C[C@H](COCc2ccccc2)Oc2cc(N3CCC[C@@H]3COC)ccc2S1(=O)=O,14.6µM*,i,46.9%,?,.,.
O=C(CN1C(=O)c2ccccc2C1=O)Nc1cccc(Cl)c1,-8.3%,i,-4.2%,-16.6%,8.7%,-0.5%
CCC(=O)Oc1ccc(C/C(=N\O)c2ccc(O)cc2O)o1,18.4µM*,i,-8.6%,?,-32.2%,-4.3%
CCOc1ccc(C(Nc2ccc(C)cc2)P2(=O)OCCC(C)O2)cc1 (stereo not given),?,i,4.7%,-14.1%,2.0%,-7.0%
O=[N+]([O-])c1cc(CN2CCCC2)c2cccnc2c1O,?,i,-9.9%,2.6%,0.7%,6.1%
O=C(Nc1nc2c(s1)COc1ccccc1-2)c1cccs1,23.1µM*,i,-2.6%,11.6µM*,-36.6%,?
CC1CN(S(=O)(=O)c2cccc(C(=O)N=c3sccn3C)c2)CC(C)O1 (stereo not given),?,i,-10.4%,18.4µM*,-7.1%,0.6%
O=C(NCc1cccs1)C(=O)c1cn(CC(=O)N2CCOCC2)c2ccccc12,-7.1%,i,.,-19.1%,-0.8%,0.0%
O=CN/N=C/c1c(O)ccc2ccccc12,6.51µM*,?,.,7.31µM*,-5.0%,2.2%
Cc1oc2ncn(CC(C)C)c(=O)c2c1C(=O)NCc1cccc(Cl)c1,16.4µM*,i,1.4%,16.4µM*,-4.0%,-2.2%
